# Screening results: PubChem BioAssay, several laboratories
# esBAF inh: Bmi1 luciferase reporter increase in mESCs, primary screen, esBAF inhibitor project, mouse ES cells, Bmi1 luciferase knock-in, single point. 350,000 tested, 2% active. reporter increase, % at 12.5 µM. 24 h; 100% = twice the neutral-well signal; in the data active means activation above about 40%; inconclusive means no clear call, values can overlap the other calls;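 further: 0% = median of the plate's neutral control wells and 100% = double that signal; a rise in the Bmi1 reporter signal indicates esBAF inhibition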
# MITF TRPM1 HTS: activators of MITF-driven TRPM1 promoter reporter, primary screen, cell-based, SK-MEL-5, luciferase, single point; 300,000 tested, 0.75% active; AID 588334, 2011; activation, % at 12.5 µM; SK-MEL-5 TRPM1-promoter luciferase, 24 h; % of positive control, neutral wells = 0;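 active means mean activation of at least 80% with every replicate also reaching 80%; inconclusive means mean reaches 80% but some replicate falls short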;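 further: 0% = neutral control wells and 100% = parthenolide positive control wells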
# Wnt act: Wnt/beta-catenin pathway activators, primary screen, cell-based, plate reader, single point; Wnt/beta-catenin reporter cell assay, activator; activation, % at 9.35 µM; 300,000 tested, 1.2% active; AID 743398, 2014; in the data active means activation above about 30%, passing the limit was not always enough; inconclusive means no clear call, values can overlap the other calls;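 further: 0% = neutral control wells and 100% = positive control wells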
# PHOSPHO1 inh: PubChem AID 1565; inhibition, % at 13.3 µM; Phosphoethanolamine/phosphocholine phosphatase (Homo sapiens), Q8TCT1; recombinant PHOSPHO1, absorbance phosphatase assay; 290,000 tested, 1.1% active; in the data active means inhibition above about 60%
# A3G deaminase: APOBEC3G DNA deaminase inhibitors, primary screen, biochemical, fluorescence, single-stranded DNA substrate, uHTS; DNA dC->dU-editing enzyme APOBEC-3G (Homo sapiens), Q9HC16; recombinant A3G, ssDNA deamination FAM/TAMRA fluorescence; inhibition, % at 20 µM; 330,000 tested, 0.28% active; AID 493012, 2011;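 active means inhibition of at least 40% at 20 µM, with no more than 30% in the related APOBEC3A deaminase screen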;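 further: plate controls were DMSO wells with A3G for no effect and wells lacking A3G enzyme for full effect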
# Target sequence (Q9HC16 whole entry, looked up): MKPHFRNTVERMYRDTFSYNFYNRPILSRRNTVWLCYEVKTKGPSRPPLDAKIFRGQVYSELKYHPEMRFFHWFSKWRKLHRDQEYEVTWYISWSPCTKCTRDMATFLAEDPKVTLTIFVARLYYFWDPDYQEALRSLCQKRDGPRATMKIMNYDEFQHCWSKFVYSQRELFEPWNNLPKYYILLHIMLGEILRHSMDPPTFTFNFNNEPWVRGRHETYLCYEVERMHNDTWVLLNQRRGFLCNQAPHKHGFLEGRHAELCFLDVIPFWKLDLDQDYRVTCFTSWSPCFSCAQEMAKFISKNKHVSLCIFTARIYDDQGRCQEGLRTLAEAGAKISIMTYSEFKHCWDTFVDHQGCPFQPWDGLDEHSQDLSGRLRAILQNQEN
# APOBEC3A inh: APOBEC3A ssDNA deaminase inhibitors, primary screen, selectivity assay for APOBEC3G inhibitor project, biochemical, FAM/TAMRA oligo cleavage fluorescence; 330,000 tested, 0.41% active; recombinant A3A, FAM/TAMRA ssDNA deamination fluorescence; AID 493011, 2011; inhibition, % at 20 µM;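 active means at least 40% inhibition at 20 µM here, with at most 30% in a related deaminase screen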;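 further: plate controls were A3A with DMSO for no effect and wells lacking A3A enzyme for full effect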
# Target sequence (P31941 whole entry, looked up): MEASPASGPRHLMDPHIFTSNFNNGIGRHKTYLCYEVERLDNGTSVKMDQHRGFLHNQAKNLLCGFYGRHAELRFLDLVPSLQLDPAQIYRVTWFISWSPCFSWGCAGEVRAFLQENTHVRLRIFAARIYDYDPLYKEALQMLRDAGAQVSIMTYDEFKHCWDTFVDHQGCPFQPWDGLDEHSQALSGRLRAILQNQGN
# * = called active by the depositor; ? = inconclusive; / = no result shown. This is a sample that favours compounds with a hit; in the whole collection about 3.6% have one here.
SMILES,esBAF inh,MITF TRPM1 HTS,Wnt act,PHOSPHO1 inh,A3G deaminase,APOBEC3A inh
Cc1occc1-c1nnc(SCC(=O)Nc2ccc(F)cc2)n1Cc1ccccc1,/,4.3,-10.7,5.8,-4.6,-0.8
O=C(c1cccs1)N1CCN(C(=O)c2cn(-c3ccccc3)nc2-c2ccccc2)CC1,53.7*,25.3,12.1,/,-6.5,13.5
CC(=O)NC(Cc1c[nH]c2ccccc12)C(=O)OCC(=O)Nc1ccc2c(c1)OCO2 (stereo not given),-7.1,-10.0,-2.7,18.2,2.5,10.6
COc1cccc(-c2cc3nc(NCc4cccnc4)n(C)c(=O)c3s2)c1,45.7*,/,-0.3,/,/,/
CO[C@@H]1CN(C)C(=O)c2ccc(NC(=O)c3ccccc3)cc2OC[C@H](C)N(CC2CC2)C[C@H]1C,-2.9,/,/,/,/,/
O=C(Nc1ccc(N2CCN(C(=O)c3ccco3)CC2)cc1)c1cccc(F)c1,53.6*,/,5.2,35.1,-5.1,-2.7
Cc1ccn2c(=O)nc(SCC(=O)c3ccccc3)nc2c1,42.3*,74.6,28.3,/,30.9,-1.0
O=C(c1ccc(F)cc1F)N1CCCC(c2nc(-c3cccs3)no2)C1 (stereo not given),7.5,1.9,-0.7,14.6,-6.5,-2.4
O=C(CCc1ccccc1)c1ccc2c(c1)OCCCO2,76.0*,122.0*,/,7.4,-9.1,-2.9
COc1ccc(-c2cnc3c(c2)C(=O)N([C@H](C)CO)C[C@@H](C)[C@@H](CN(C)C(=O)C2CCOCC2)O3)cc1,0.3,/,/,/,/,/
CO[C@H]1CN(C)C(=O)c2cccc(C#N)c2OCC[C@H]2CC[C@@H](OC)[C@H](CN(C)C(=O)[C@@H]1C)O2,-4.0,/,/,/,/,/
Cc1ccc(NS(=O)(=O)c2ccc(C(=O)N3CCOCC3)cc2)cc1,/,-13.5,-0.7,/,-6.2,1.7
C[C@H](CO)N1C[C@H](C)[C@H](CN(C)S(=O)(=O)c2ccc(C#N)cc2)Oc2ncc(-c3ccc(F)cc3)cc2C1=O,1.0,/,/,/,/,/
COc1ccc(-c2[nH]nc3c2C(c2ccc(OC(=O)N4CCOCC4)cc2)C(C#N)=C(N)O3)cc1 (stereo not given),/,/,3.0,-12.4,-1.2,-0.5
COc1cccc(CCNC(=O)c2cc(COc3cccc(OC)c3)on2)c1,/,/,16.5,/,/,/
COc1cc(/C=N/OCC(=O)NC23CC4CC(CC(C4)C2)C3)ccc1OCc1ccccc1,62.1*,41.8,5.7,-8.9,0.4,0.4
c1coc(-c2nnc3sc(Cc4cccs4)nn23)c1,5.6,3.8,-3.8,-11.7,16.6,26.2
Cc1ccc(C(=O)NC(=S)Nc2cccnc2Cl)cc1,23.1,144.8*,41.4*,4.3,-12.8,-7.0
CC(=O)c1c(C)[nH]c(C(=O)NCCc2cccc(C)c2)c1C,74.9*,64.3,8.9,22.4,-5.6,-4.7
CC1CCC(NC(=O)c2cc3c(s2)CCCC3)CC1 (stereo not given),?,100.3*,?,/,-1.9,-0.5
COc1cc(OC)cc(-n2nnnc2SCC(=O)Nc2nc3c(s2)CCCC3)c1,/,2.7,/,8.3,-6.9,-2.2
COc1ccc(CN(C)C[C@H]2OCCCC[C@@H](C)Oc3ccc(NS(=O)(=O)c4cn(C)cn4)cc3C(=O)N([C@@H](C)CO)C[C@@H]2C)cc1,5.3,/,/,/,/,/
N#Cc1cccc(NC(=O)c2cc(C3CCCCN3S(=O)(=O)c3cccc4cccnc34)on2)c1 (stereo not given),52.2*,/,-3.4,/,/,/
Cc1ccc(C(=O)NCCc2c[nH]c3ccccc23)s1,55.7*,/,29.5,27.9,-0.5,24.5
CCN1CCN(C(=O)c2cc3ccc(OC)cc3[nH]2)CC1,28.9,95.2*,10.5,58.6,-9.5,-4.8
SMILES,esBAF inh,MITF TRPM1 HTS,Wnt act,PHOSPHO1 inh,A3G deaminase,APOBEC3A inh
Cc1nc2ncccn2c1-c1csc(Nc2ccccc2)n1,/,-5.5,-0.5,5.8,-12.3,-2.1
COc1ccc(NC(=S)NNC(=O)c2ccccc2OC(F)F)cc1,11.8,-4.9,/,73.0*,-3.9,-1.1
COc1cc(C)ccc1OCc1cc(C(=O)N(Cc2nccn2C)C(C)C)no1,94.4*,75.3,27.0,58.3,1.0,1.1
CC(C)NC(=O)Nc1ccc2c(c1)C(=O)N(C)[C@@H]1CC[C@@H](CC(=O)NCC(F)(F)F)O[C@@H]1CO2,-2.2,/,/,/,/,/
O=C(c1cnc(Cc2c[nH]c3ccccc23)c(I)c1)N1CCCCC1,49.5*,/,6.8,/,/,/
Cc1nc(NCc2ccco2)c2c(C)c(C)sc2n1,-4.5,-54.6,/,28.6,-4.9,0.4
Cc1ccc(C)c(NC(=O)/C(C#N)=C/c2ccc[nH]2)c1,6.7,-10.7,-0.9,7.5,-5.6,-3.5
Cc1noc(C)c1NC(=O)Nc1cccc2c1O[C@H](CN(C)C(=O)Nc1ccc3c(c1)OCO3)[C@@H](C)CN([C@@H](C)CO)C2=O,0.5,/,/,/,/,/
COc1cc(C=O)ccc1OCc1cccc(Br)c1,/,?,41.7*,-11.2,-11.5,-7.8
CCCCCOc1ccc(CSc2n[nH]c(C)n2)cc1,/,74.7,10.8,36.6,-4.9,-2.2
CCOc1ccc(Nc2nc(-c3cccnc3)cs2)cc1,50.3*,/,13.8,/,-6.8,-5.2
O=C(Nc1ncc(Cc2ccccc2)s1)C1COc2ccccc2O1 (stereo not given),52.9*,?,/,29.8,-0.2,0.9
O=C(CSc1nn(-c2ccc(F)cc2)c(=S)s1)NC(=O)NCc1ccco1,/,8.7,/,83.1*,11.2,11.6
CNC[C@@H]1Oc2ncc(C#CC3CCCCC3)cc2C(=O)N([C@H](C)CO)C[C@@H]1C,-4.3,/,/,/,/,/
Cc1ccc(-c2ccc3c(c2)O[C@@H](CN(C)C(=O)CN(C)C)[C@@H](C)CN([C@@H](C)CO)S3(=O)=O)cc1,-4.8,/,/,/,/,/
C(#CC1CCCCC1)c1ccc2c(c1)COc1c3ccccc3nn1-2,?,/,35.3*,39.0,-3.6,2.2
COc1ccc2c(ccc[n+]2[O-])c1,1.8,-2.0,-2.5,/,/,/
CC(=O)c1ccc(NC(=O)c2cc3ccccc3o2)cc1,39.1,30.8,38.8*,13.9,-3.9,-5.3
CCOC(=O)c1c(C)[nH]c(C)c1S(=O)(=O)NCC1CCN(Cc2cccc(Cl)c2)CC1,3.2,7.2,-1.2,33.2,-1.3,0.7
Oc1cccc(-c2nc3ccc4ccccc4c3c3c2CCC3)c1,/,92.5*,/,-6.7,-0.1,-0.1
CCc1ccc(N2C(=O)Cc3c2nc(N)c(C#N)c3N)cc1,53.3*,29.2,14.8,-3.8,-7.3,2.3
